Among the data in PubChem BioAssay (NCI) are growth values, retold here.

Some test systems named below: T-47D breast; BT-549 breast; MDA-MB-435 melanoma; SW-620 colon; MCF7 breast; HCT-116 colon; HCC-2998 colon; KM12 colon.
Common to all, as to test: NCI-60 one-dose screen, 48 h (100 = growth as untreated, 0 = no growth, -100 = all killed)
Conditions in all cases: 10 µM unless noted

This is part of a sample that, as a whole, favours compounds with a hit. Of some 83,000 tested, about 20% had one in any assay.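 48-hour exposure, single concentration, 96-well plates; percent growth endpoint where 0 means no net growth. Active: below 10.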 Values without a mark were called inactive. Active and inactive are the calls of the source.

On to `O=C1OCC2=C1C(c1cccc(F)c1)c1cc3c(cc1N2CCO)OCO3` (configuration not stated), for which the growth in the experiment with T-47D breast was 21.3%; with BT-549 breast, 32.8%; with MDA-MB-435 melanoma it was -0.149% (active); with SW-620 colon, 15.8%; in the experiment on MCF7 breast, 20%; in the experiment on HCT-116 colon, 18.2%. In addition, the growth in the experiment with HCC-2998 colon was 77%; with KM12 colon it was 25.3%.
On to `COc1cc(C(=O)/C=C/c2c(-c3cccs3)nc3ccccn23)cc(OC)c1OC`, for which the growth was 18.2% in the experiment on T-47D breast; -16.9% (active) in the experiment with BT-549 breast; 11% with MDA-MB-435 melanoma; 4.78% (active) in the experiment with SW-620 colon; 7.96% (active) in the experiment on MCF7 breast; -5.59% (active) in the experiment on HCT-116 colon. For the same compound, the results for the growth in the experiment with HCC-2998 colon and with KM12 colon were 17.1% and -25.6% (active), respectively.
Take `N#Cc1c(-c2ccccc2)cc(-c2ccccc2)n(CCCC(=O)NO)c1=O`: the growth is 18.7% in the experiment with T-47D breast; 53.9% with BT-549 breast; -12.4% (active) in the experiment on MDA-MB-435 melanoma; 17.3% in the experiment on SW-620 colon; 22.5% in the experiment with MCF7 breast; 7.06% (active) in the experiment with HCT-116 colon. In addition, the growth with HCC-2998 colon was 47.4%; in the experiment on KM12 colon, 24.9%.
As for `CC[C@@H](c1ccc2cc(OC)ccc2c1)C(C)(C)C(=O)F`, the growth was 118% in the experiment on T-47D breast; 19.9% in the experiment on BT-549 breast; 102% in the experiment with MDA-MB-435 melanoma; 94.6% in the experiment on SW-620 colon; 108% in the experiment on MCF7 breast; 85.6% with HCT-116 colon. The growth in the experiment with HCC-2998 colon is 55.1%; with KM12 colon, 107%.
Take `O=C(CCCCCCCCC(=O)N/N=C\c1cc(Cl)ccc1O)N/N=C\c1cc(Cl)ccc1O`: the growth was 28.2% in the experiment with T-47D breast; 38.5% in the experiment on BT-549 breast; 38.1% in the experiment with MDA-MB-435 melanoma; 46.5% in the experiment with SW-620 colon; 20% in the experiment with MCF7 breast; 22.7% in the experiment on HCT-116 colon. Moreover, the growth was 39% with HCC-2998 colon and 24.2% with KM12 colon.
As to `Brc1ccc(-c2cnc3nonc3n2)cc1`, the growth in the experiment with T-47D breast is 69.7%; in the experiment on BT-549 breast it was 115%; with MDA-MB-435 melanoma it was 3.37% (active); in the experiment with SW-620 colon it was 77.6%; in the experiment on MCF7 breast it was 28.2%; in the experiment on HCT-116 colon it was 60%. Besides, the results for the growth with HCC-2998 colon and in the experiment on KM12 colon were 91.3% and 78.2%, respectively.
For `Fc1ccc(CNc2c3ccccc3nc3ccccc23)cc1`, the growth is 31.1% with T-47D breast; 80.7% in the experiment with BT-549 breast; 34.8% with MDA-MB-435 melanoma; 22.8% with SW-620 colon; 7.09% (active) in the experiment with MCF7 breast; 12.6% with HCT-116 colon. Besides, the growth in the experiment with HCC-2998 colon was 18.3%; in the experiment on KM12 colon, 28.3%.
Turning to `CCN1CCN(CC(=O)Nc2nc3ccc(NCc4ccc(Br)cc4)cc3s2)CC1`, the growth in the experiment on T-47D breast is 48.1%; with BT-549 breast, 85.7%; in the experiment on MDA-MB-435 melanoma, -6.35% (active); in the experiment on SW-620 colon, 5.94% (active); in the experiment with MCF7 breast, 10.3%; in the experiment with HCT-116 colon, 17.8%. Moreover, the figures for the growth in the experiment with HCC-2998 colon and in the experiment on KM12 colon were 62.6% and 52.8%, respectively.
For `CN(CCC#N)c1ccc(/C=C2\NC(=O)NC2=O)cc1`, the growth is 112% in the experiment with T-47D breast; 51.4% in the experiment with BT-549 breast; 93.1% with MDA-MB-435 melanoma; 99.8% in the experiment on SW-620 colon; 102% in the experiment with MCF7 breast; 91.2% in the experiment on HCT-116 colon. The growth was 96.7% with HCC-2998 colon and 101% with KM12 colon.
Regarding `NC(CSC(c1ccccc1)(c1ccccc1)c1ccc2c(c1)OCO2)C(=O)O` (configuration not stated), the growth with T-47D breast is 30.2%; in the experiment with BT-549 breast, 22.7%; with MDA-MB-435 melanoma, -58% (active); in the experiment with SW-620 colon, 12.9%; with MCF7 breast, 10.3%; in the experiment with HCT-116 colon it was 7.34% (active). In addition, the figures for the growth in the experiment on HCC-2998 colon and with KM12 colon were 9.26% (active) and 13.1%, respectively.
On to `CCN1C(=S)N(CC)C2C1NC(=S)N2/N=C/C=C/c1ccccc1OC` (configuration not stated), for which the growth in the experiment on T-47D breast was 59.4%; with BT-549 breast, 13.5%; with MDA-MB-435 melanoma, -42.8% (active); with SW-620 colon, 23.8%; in the experiment with MCF7 breast, 17.9%; with HCT-116 colon, 13.6%. In addition, the growth in the experiment with HCC-2998 colon was 11.6%; in the experiment on KM12 colon it was 15%.
In the case of `CCC(C)Nc1ccc(NC(C)CC)cc1` (configuration not stated), the growth with T-47D breast is 79.7%; in the experiment with BT-549 breast, 85.4%; in the experiment on MDA-MB-435 melanoma, 95.3%; in the experiment with SW-620 colon, 106%; with MCF7 breast, 47.2%; in the experiment on HCT-116 colon, 28.2%. The growth was 80.2% with HCC-2998 colon and 112% in the experiment on KM12 colon.
For `O=C1N[C@@H]2[C@@H](O)[C@@H](O)[C@H](O)C[C@H]2c2cc3c(c(O)c21)OCCO3`, the growth in the experiment with T-47D breast was -15.8% (active); with BT-549 breast it was -17.5% (active); in the experiment with MDA-MB-435 melanoma it was 1.45% (active); in the experiment on SW-620 colon, 4.85% (active); in the experiment on MCF7 breast, -13.3% (active); with HCT-116 colon it was -3.3% (active). Also, the growth with HCC-2998 colon is -46.2% (active); in the experiment with KM12 colon it was -2.6% (active).
`COP(=O)(OC)c1nnn(-c2cccc([N+](=O)[O-])c2)c1C`: the growth in the experiment with T-47D breast is 99.4%; in the experiment with BT-549 breast it was 105%; in the experiment with MDA-MB-435 melanoma it was 108%; with SW-620 colon, 100%; in the experiment on MCF7 breast, 97.9%; in the experiment on HCT-116 colon, 105%. The growth with HCC-2998 colon was 110%; in the experiment on KM12 colon, 105%.
